This is an account of results in the supplement of paper PMC9023506.

Where a name gives a salt, the structure may show the parent alone.

The test system of this experiment is Danio rerio larvae (5 dpf). Nature of the experiment: habituation to 1-s acoustic pulses, difference vs DMSO (percentage points (treated minus DMSO)); higher = more of the behaviour than the DMSO vehicle control. The following applies: 10 µM; exposure time: 3 h pre-incubation + 3 h imaging. As for the experimental part: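 5-dpf wild-type zebrafish larvae were imaged in 96-well plates. They were treated with 190 Tocris FDA-approved drugs at 10 µM (1 µl/ml DMSO) for 3 h before and 3 h during imaging at 28.5 °C, 48 larvae per drug. Automated image analysis gave % time moving and optomotor responses. Values are drug group mean minus DMSO vehicle mean (n=844), in percentage points, for 10 behaviours.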
Consider `CCOC(=O)[C@H](CCc1ccccc1)N[C@@H](C)C(=O)N1[C@H](C(=O)O)C[C@@H]2CCC[C@@H]21` [Ramipril], for which the “habituation to 1-s acoustic pulses” value is -1.94.
Consider `N#Cc1ccc2[nH]cc(CCCCN3CCN(c4ccc5oc(C(N)=O)cc5c4)CC3)c2c1` [Vilazodone hydrochloride], for which the “habituation to 1-s acoustic pulses” value was -3.73.
As to `CCCCCCCN(CC)CCCC(O)c1ccc(NS(C)(=O)=O)cc1` (stereo not given) [Ibutilide hemifumarate], the “habituation to 1-s acoustic pulses” value stood at 2.78.
On to `Brc1c(NC2=NCCN2)ccc2nccnc12`, for which the “habituation to 1-s acoustic pulses” value was -5.95.
In the case of `C[C@@H]1C[C@H]2[C@@H]3CCC4=CC(=O)C=C[C@]4(C)[C@@]3(F)[C@@H](O)C[C@]2(C)[C@@]1(O)C(=O)CO` [Dexamethasone], the “habituation to 1-s acoustic pulses” value stood at 2.44.
For `OC(c1cc(C(F)(F)F)nc2c(C(F)(F)F)cccc12)C1CCCCN1` (stereo not given) [Mefloquine hydrochloride], the “habituation to 1-s acoustic pulses” value was 0.613.
Consider `C#CCN[C@@H]1CCc2ccccc21` [Rasagiline mesylate], for which the “habituation to 1-s acoustic pulses” value amounted to 2.65.
For `CC(C)OC(=O)C(C)(C)Oc1ccc(C(=O)c2ccc(Cl)cc2)cc1` [Fenofibrate], the “habituation to 1-s acoustic pulses” value is -5.04.
For the compound `OC(CNCC(O)C1CCc2cc(F)ccc2O1)C1CCc2cc(F)ccc2O1` (stereo not given) [Nebivolol hydrochloride], the “habituation to 1-s acoustic pulses” value is -9.34.
In the case of `CN(C)C(=N)NC(=N)N` [Metformin hydrochloride], the “habituation to 1-s acoustic pulses” value is 0.867.
As to `COc1cc([C@@H]2c3cc4c(cc3[C@@H](O[C@@H]3O[C@@H]5CO[C@@H](C)O[C@H]5[C@H](O)[C@H]3O)[C@H]3COC(=O)[C@H]23)OCO4)cc(OC)c1O` [Etoposide], the “habituation to 1-s acoustic pulses” value was 0.485.
Next, `NC(=O)N1c2ccccc2C=Cc2ccccc21` [Carbamazepine]: 2.65.
Next, `C[C@H]1O[C@H](O[C@H]2[C@H](O)[C@@H](O)[C@@H](O[C@H]3[C@H](O)[C@@H](O)C(O)O[C@@H]3CO)O[C@@H]2CO)[C@H](O)[C@@H](O)[C@@H]1N[C@H]1C=C(CO)[C@@H](O)[C@H](O)[C@H]1O` (stereo not given in full) [Acarbose]: 3.26; `CN1CC[C@@H](NC(=O)Nc2ccc(C#N)cc2)C[C@@H]1c1nc2ccccc2[nH]1`: -0.957.
As for `N#C[C@@H]1C[C@@H]2C[C@@H]2N1C(=O)[C@@H](N)C12CC3CC(CC(O)(C3)C1)C2` [Saxagliptin hydrochloride], the “habituation to 1-s acoustic pulses” value was found to be 1.97.
In the case of `CN(C)CCC[C@@]1(c2ccc(F)cc2)OCc2cc(C#N)ccc21` [Escitalopram oxalate], the “habituation to 1-s acoustic pulses” value was -4.74.
For the compound `NS(=O)(=O)Cc1noc2ccccc12` [Zonisamide], the “habituation to 1-s acoustic pulses” value was -0.0674.
`CN1CCC[C@@H]1Cc1c[nH]c2ccc(CCS(=O)(=O)c3ccccc3)cc12` [Eletriptan hydrobromide]: the “habituation to 1-s acoustic pulses” value worked out at 10.1.
As for `CNC(=O)c1ccccc1Sc1ccc2c(/C=C/c3ccccn3)n[nH]c2c1` [Axitinib], the “habituation to 1-s acoustic pulses” value is -2.02.
The value for `COc1cc2ncnc(Nc3ccc(F)c(Cl)c3)c2cc1OCCCN1CCOCC1` [Iressa] was 0.91; that for `CC(=O)O[C@H]1C(=O)[C@@]2(C)[C@H]([C@H](OC(=O)c3ccccc3)[C@]3(O)C[C@H](OC(=O)[C@H](O)[C@@H](NC(=O)c4ccccc4)c4ccccc4)C(C)=C1C3(C)C)[C@]1(OC(C)=O)CO[C@@H]1C[C@@H]2O` [Taxol] was -2.74.
As to `CCCCc1nc(Cl)c(CO)n1Cc1ccc(-c2ccccc2-c2nnn[nH]2)cc1` [Losartan potassium], the “habituation to 1-s acoustic pulses” value stood at 0.91.
Consider `Cc1ccsc1C(=CCCN1CCC[C@@H](C(=O)O)C1)c1sccc1C` [Tiagabine hydrochloride], for which the “habituation to 1-s acoustic pulses” value was found to be 6.27.
The value for `Nc1nc2[nH]cc(CCc3ccc(C(=O)N[C@@H](CCC(=O)O)C(=O)O)cc3)c2c(=O)[nH]1` [Pemetrexed] was -1.43.
Consider `COC(c1ccccc1)(c1ccccc1)[C@H](Oc1nc(C)cc(C)n1)C(=O)O` [Ambrisentan], for which the “habituation to 1-s acoustic pulses” value worked out at 1.34.
As to `COc1cccc2c1C(=O)c1c(O)c3c(c(O)c1C2=O)C[C@@](O)(C(=O)CO)C[C@@H]3O[C@H]1C[C@H](N)[C@H](O)[C@H](C)O1` [Doxorubicin hydrochloride], the “habituation to 1-s acoustic pulses” value worked out at 3.26.
Turning to `Nc1ccn([C@@H]2O[C@H](CO)[C@@H](O)C2(F)F)c(=O)n1` [Gemcitabine hydrochloride], the “habituation to 1-s acoustic pulses” value is -2.82.
Regarding `Cc1ccc(N(CC2=NCCN2)c2cccc(O)c2)cc1` [Phentolamine Mesylate], the “habituation to 1-s acoustic pulses” value is 5.8.
Regarding `CNCc1ccc(-c2[nH]c3cc(F)cc4c3c2CCNC4=O)cc1` [Rucaparib camsylate], the “habituation to 1-s acoustic pulses” value came out at 4.21.
Regarding `C=CC(=O)N1CCC[C@@H](n2nc(-c3ccc(Oc4ccccc4)cc3)c3c(N)ncnc32)C1` [Ibrutinib], the “habituation to 1-s acoustic pulses” value is -7.68.
Turning to `Nc1cccc2c1CN(C1CCC(=O)NC1=O)C2=O` (stereo not given) [Lenalidomide], the “habituation to 1-s acoustic pulses” value was -1.09.
For `Cc1cccc(CN2CCN(C(c3ccccc3)c3ccc(Cl)cc3)CC2)c1` (stereo not given) [Meclizine dihydrochloride], the “habituation to 1-s acoustic pulses” value was -10.1.
Next, `CCOc1ccccc1OCCN[C@H](C)Cc1ccc(OC)c(S(N)(=O)=O)c1` [Tamsulosin hydrochloride]: -0.195.
For the compound `CCOC(=O)[C@H](CCc1ccccc1)N[C@H]1CCc2ccccc2N(CC(=O)O)C1=O` [Benazepril hydrochloride], the “habituation to 1-s acoustic pulses” value was determined as 3.08.
The value for `CC(C)C(=O)OCC(=O)[C@@]12O[C@H](C3CCCCC3)O[C@@H]1C[C@H]1[C@@H]3CCC4=CC(=O)C=C[C@]4(C)[C@H]3[C@@H](O)C[C@@]12C` [Ciclesonide] was -1.43.
The value for `COc1ccc(C[C@@H](C)NC[C@H](O)c2ccc(O)c(NC=O)c2)cc1` [Arformoterol tartrate] was -3.34.
The value for `CCOC(=O)C1=C(COCCN)NC(C)=C(C(=O)OC)C1c1ccccc1Cl` (stereo not given) [Amlodipine besylate] was -2.17; that for `CC(C)C(=O)Nc1ccc([N+](=O)[O-])c(C(F)(F)F)c1` [Flutamide] was -15.5.
For `CC(CCc1ccc(O)cc1)NCCc1ccc(O)c(O)c1` (stereo not given) [Dobutamine hydrochloride], the “habituation to 1-s acoustic pulses” value stood at 1.34.
`Cc1nc(-c2ccc(OCC(C)C)c(C#N)c2)sc1C(=O)O` [Febuxostat]: the “habituation to 1-s acoustic pulses” value is -2.75.
